In the supplement of paper PMC11219838:

Legend:
Conditions in all cases: 60 µM; 5 days; temperature: 20 °C
Meloidogyne hapla J2 = test: proportion of mobile M. hapla J2 relative to DMSO control (fraction of DMSO control); higher = more viable, less nematicidal, active = 0.7 or less
Procedure, shortened: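 Two biological replicates were run and averaged, each on 96-well plates in which about 25 M. hapla J2 sat in distilled water per well. Compound was pinned in to give 60 µM final and 0.6% v/v DMSO, and the sealed plates were shaken at 200 rpm and 20 °C for 5 days before 2 µL 1 M NaOH was added. Mobility was scored microscopically and divided by the mean from the plate's DMSO-only wells, of which there were eight.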

[1] = system: Caenorhabditis elegans dauer (daf-2(e1370)); test: proportion of mobile C. elegans dauer larvae relative to DMSO control (fraction of DMSO control); higher = more viable, less nematicidal, active = 0.63 or less; extreme values may be limits of the assay
Procedure, shortened: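 Synchronized C. elegans daf-2(e1370) larvae were held at 25 °C for 48 h on MYOB plates with E. coli OP50 to form dauers, and about 20 dauers were added per 96-well well in liquid NGM. Compound was pinned to 60 µM final (0.6% v/v DMSO), and sealed plates were shaken at 200 rpm for 5 days at 20 °C. The proportion of mobile worms was scored under a dissection microscope relative to DMSO controls and averaged over two biological replicates.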

Ditylenchus dipsaci = test: proportion of mobile D. dipsaci (mixed stage) relative to DMSO control (fraction of DMSO control); higher = more viable, less nematicidal, active = 0.86 or less; extreme values may be limits of the assay
Procedure, shortened: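 The worms, D. dipsaci raised on pea plants in Gamborg B-5 agar, were recovered through a filter funnel into water. Each well of a 96-well plate then held about 20 of them in distilled water plus pinned compound at 60 µM final (0.6% v/v DMSO), and the sealed plates were shaken at 200 rpm at 20 °C for 5 days. Following addition of 2 µL 1 M NaOH, mobile worms were counted by microscopy, and mobility was expressed against DMSO controls as the average of two biological replicates.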

Compound | proportion of mobile M. hapla J2 (Meloidogyne hapla J2) | proportion of mobile C. elegans dauer larvae [1] | proportion of mobile D. dipsaci (Ditylenchus dipsaci)
CCOc1nc(-c2ccc(C)cc2)ccc1-c1noc(-c2ccco2)n1 | 0.944 (inactive) | 1 (inactive) | 1 (inactive)
COc1ccc(CC(=O)Nc2ccc(-c3noc(COc4cccc(C)c4C)n3)cc2)cc1 | 0.88 (inactive) | 1 (inactive) | 1 (inactive)
CCNC(=O)c1ccccc1-c1nc(-c2ccc(F)cc2)no1 | 0.998 (inactive) | 1 (inactive) | 1 (inactive)
c1ccc(COc2cccc(-c3nc(-c4cccnc4)no3)c2)cc1 | 0.854 (inactive) | 1 (inactive) | 1 (inactive)
COc1ccc(-c2noc(-c3ccc(C)c(C)c3)n2)cc1 | 0.807 (inactive) | 1 (inactive) | 1 (inactive)
CCOc1ccccc1-c1nnc(SCc2ccc(C(=O)OC)o2)o1 | 0.904 (inactive) | 1 (inactive) | 1 (inactive)
COc1cccc(-c2noc(COc3ccc(C)cc3)n2)c1 | 0.769 (inactive) | 1 (inactive) | 1 (inactive)
CCOc1ccccc1-c1nnc(SCC(=O)NC(C)CC)o1 (stereo not drawn) | 0.951 (inactive) | 1 (inactive) | 1 (inactive)
COc1ccc(CCC(=O)Nc2ccc(-c3noc(-c4ccc(F)cc4)n3)cc2)cc1 | 0.746 (inactive) | 1 (inactive) | 1 (inactive)
Clc1ccc(-c2nnc(SCc3ccccc3)o2)c(Cl)c1 | 0.957 (inactive) | 1 (inactive) | 1 (inactive)
COc1ccc(-c2noc(COc3ccccc3)n2)cc1 | 1.02 (inactive) | 1 (inactive) | 1 (inactive)
O=C(CSc1nnc(-c2cc3ccccc3o2)o1)NC1CC1 | 0.928 (inactive) | 1 (inactive) | 1 (inactive)
COc1cccc(-c2nnc(SCC(=O)NC3CCCCC3)o2)c1 | 0.869 (inactive) | 1 (inactive) | 1 (inactive)
c1ccc(CSc2nnc(-c3ccccc3)o2)cc1 | 1.04 (inactive) | 1 (inactive) | 0.864 (inactive)
CCCCCSc1nnc(-c2ccc(Cl)cc2Cl)o1 | 0.96 (inactive) | 1 (inactive) | 1 (inactive)
O=C(CSc1nnc(-c2ccccc2)o1)Nc1ccc(F)cc1F | 1.03 (inactive) | 1 (inactive) | 1 (inactive)
CCOc1ccc(NC(=O)CSc2nnc(-c3ccncc3)o2)cc1 | 0.897 (inactive) | 1 (inactive) | 1 (inactive)
CCOc1cc(-c2noc(-c3ccncc3)n2)ccc1OC | 0.745 (inactive) | 1 (inactive) | 1 (inactive)
COc1ccc(C(=O)CSc2nnc(-c3cccc(Br)c3)o2)cc1 | 1.04 (inactive) | 1 (inactive) | 1 (inactive)
COc1ccc(-c2nnc(SCC(=O)Nc3ccc(Br)c(C)c3)o2)cc1 | 0.999 (inactive) | 1 (inactive) | 1 (inactive)
O=C(c1ccccc1-c1nc(-c2ccc(Cl)cc2)no1)N1CCCCC1 | 0.941 (inactive) | 1 (inactive) | 1 (inactive)
O=C(CSc1nnc(-c2ccc(Br)cc2)o1)N1CCCCCC1 | 0.844 (inactive) | 1 (inactive) | 1 (inactive)
CCc1ccc(OCc2nc(-c3cccnc3)no2)cc1 | 1.04 (inactive) | 0.436 (active) | 1 (inactive)

Compound | proportion of mobile M. hapla J2 (Meloidogyne hapla J2) | proportion of mobile C. elegans dauer larvae [1] | proportion of mobile D. dipsaci (Ditylenchus dipsaci)
CCc1ccc(OCc2nc(-c3ccc(Cl)cc3)no2)cc1 | 1.03 (inactive) | 1 (inactive) | 1 (inactive)
O=C(CSc1nnc(-c2ccco2)o1)Nc1cc(Cl)ccc1Cl | 1.01 (inactive) | 1 (inactive) | 1 (inactive)
Cc1ccccc1OCc1nc(-c2cccs2)no1 | 0.753 (inactive) | 1 (inactive) | 1 (inactive)
Cc1cc(C)c(CSc2nnc(-c3ccccc3)o2)c(C)c1 | 0.962 (inactive) | 1 (inactive) | 1 (inactive)
Cn1cc(C(=O)CSc2nnc(-c3cccc(Cl)c3)o2)c2ccccc21 | 0.999 (inactive) | 1 (inactive) | 1 (inactive)
Cc1cccc(-c2noc(-c3ccc(C)c(Cl)c3)n2)c1 | 1.01 (inactive) | 1 (inactive) | 1 (inactive)
COc1ccc(-c2nnc(SCC(=O)c3ccccc3)o2)cc1 | 0.767 (inactive) | 1 (inactive) | 1 (inactive)
Brc1ccc(OCc2nc(-c3ccncc3)no2)cc1 | 0.995 (inactive) | 1 (inactive) | 1 (inactive)
Cc1[nH]c2ccc(-c3nnc(SCC(=O)NCc4ccc(F)cc4)o3)cc2c1C | 0.865 (inactive) | 1 (inactive) | 1 (inactive)
CCSc1nnc(-c2ccc(Cl)cc2)o1 | 0 (active) | 0 (active) | 0 (active)
COc1ccc(-c2noc(-c3cccc(C)c3)n2)cc1 | 1.08 (inactive) | 0.889 (inactive) | 1 (inactive)
Cc1ccc(-c2noc(COc3cccc(C)c3)n2)cc1 | 0.972 (inactive) | 1 (inactive) | 1 (inactive)
Cn1c(SCc2ccc(Cl)cc2)nnc1-c1ccco1 | 1.05 (inactive) | 1 (inactive) | 1 (inactive)
COc1ccccc1NC(=O)CSc1nnc(-c2cccc3ccccc23)o1 | 0.811 (inactive) | 1 (inactive) | 1 (inactive)
COc1ccc(-c2noc(COc3ccc(C)cc3Br)n2)cc1 | 1.01 (inactive) | 1 (inactive) | 1 (inactive)
O=C(CSc1nnc(-c2ccco2)o1)Nc1ccc(F)cc1 | 0.939 (inactive) | 1 (inactive) | 1 (inactive)
O=C(CSc1nnc(-c2ccncc2)o1)Nc1cc(C(F)(F)F)ccc1Cl | 0.841 (inactive) | 1 (inactive) | 1 (inactive)
Clc1cccc(OCc2nc(-c3cccs3)no2)c1 | 0.942 (inactive) | 0.5 (active) | 1 (inactive)
CCCCCOC(=O)CSc1nnc(-c2ccc(Cl)cc2Cl)o1 | 0.737 (inactive) | 1 (inactive) | 1 (inactive)
O=C(NCCc1ccccc1)c1ccccc1-c1nc(-c2ccccc2Cl)no1 | 0.669 (active) | 1 (inactive) | 1 (inactive)
Cc1ccc(NC(=O)CSc2nnc(-c3ccccc3)o2)cc1C | 0.983 (inactive) | 1 (inactive) | 1 (inactive)
COc1ccccc1OCc1nc(-c2ccc(Br)cc2)no1 | 1.04 (inactive) | 1 (inactive) | 1 (inactive)
Cc1ccc(NC(=O)CSc2nnc(-c3ccco3)o2)cc1Cl | 0.96 (inactive) | 1 (inactive) | 0.5 (active)
